In PubChem BioAssay AID1159580 (chemical genetic matrix, 2015):
The whole screen tested about 5,500 compounds, of which about 2,000 (36%) were called active. Inconclusive results (about 18%) are left out. Rule as the data show it: active = normalized growth mostly below about 0.91 (no sharp cut-off); inconclusive = no clear call, values can overlap the other calls; inactive = mostly above about 0.92. The list shows a part of the results.

Assay: chemical genetic growth profiling, strain panel (AID 1159580);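 also: tested at 20 µM; growth read once vehicle control cultures reached saturation at 30 °C; 1 = growth at the plate median or of vehicle wells; lower values mean less growth of the strain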
Conditions: growth OD

Measured: normalized growth

COc1ccc(C(CN(C)C)C2(O)CCCCC2)cc1 (stereo unspecified)
inactive: S. cerevisiae deletion strains, locus YKL009W, strain mrt4, active compounds read low 0.978 | S. cerevisiae deletion strains, locus YKL068W, active compounds read low 0.996 | S. cerevisiae deletion strains, locus YKL085W, strain MDH1 (second series), active compounds read low 0.994 | S. cerevisiae deletion strains, locus YKL085W, strain MDH1, active compounds read low 0.994 | S. cerevisiae deletion strains, locus YKL160W, strain elf1, active compounds read low 0.97 | S. cerevisiae deletion strains, locus YKL190W, strain CNB1, active compounds read low 1 | S. cerevisiae deletion strains, locus YKR001C, strain vps1, active compounds read low 0.977 | S. cerevisiae deletion strains, locus YKR026C, strain gcn3, active compounds read low 0.994 | S. cerevisiae deletion strains, locus YKR091W, strain srl3, active compounds read low 0.969 | S. cerevisiae deletion strains, locus YLL001W, strain dnm1, active compounds read low 0.981 | S. cerevisiae deletion strains, locus YLL026W, active compounds read low 0.997 | S. cerevisiae deletion strains, locus YLL041C, strain sdh2, active compounds read low 0.979 | S. cerevisiae deletion strains, locus YLR027C, strain aat2, active compounds read low 0.989 | S. cerevisiae deletion strains, locus YLR039C, strain RIC1, active compounds read low 1.05 | S. cerevisiae deletion strains, locus YLR058C, strain SHM2, active compounds read low 1.01 | S. cerevisiae deletion strains, locus YLR102C, strain apc9, active compounds read low 0.989 | S. cerevisiae deletion strains, locus YLR113W, strain HOG1, active compounds read low 1.04 | S. cerevisiae deletion strains, locus YLR221C, strain rsa3, active compounds read low 1.01 | S. cerevisiae deletion strains, locus YLR258W, strain gsy2, active compounds read low 0.978 | S. cerevisiae deletion strains, locus YLR262C, strain YPT6 (second series), active compounds read low 0.966 | S. cerevisiae deletion strains, locus YLR262C, strain YPT6, active compounds read low 1.03 | S. cerevisiae deletion strains, locus YLR268W, strain sec22, active compounds read low 0.981 | S. cerevisiae deletion strains, locus YLR320W, strain mms22, active compounds read low 1.02 | S. cerevisiae deletion strains, locus YLR330W, strain CHS5, active compounds read low 1.01 | S. cerevisiae deletion strains, locus YLR342W, strain FKS1 (second series), active compounds read low 1.03 | S. cerevisiae deletion strains, locus YLR342W, strain FKS1, active compounds read low 0.976 | S. cerevisiae deletion strains, locus YLR357W, strain rsc2, active compounds read low 0.936 | S. cerevisiae deletion strains, locus YLR370C, strain arc18, active compounds read low 0.989 | S. cerevisiae deletion strains, locus YLR371W, strain rom2, active compounds read low 0.985 | S. cerevisiae deletion strains, locus YLR384C, strain iki3, active compounds read low 0.996 | S. cerevisiae deletion strains, locus YLR418C, strain cdc73, active compounds read low 0.96 | S. cerevisiae deletion strains, locus YML016C, strain PPZ1, active compounds read low 1.01 | S. cerevisiae deletion strains, locus YML032C, strain rad52, active compounds read low 0.991 | S. cerevisiae deletion strains, locus YML120C, strain ndi1, active compounds read low 1 | S. cerevisiae deletion strains, locus YML124C, strain tub3, active compounds read low 0.989 | S. cerevisiae deletion strains, locus YMR058W, strain fet3, active compounds read low 0.989 | S. cerevisiae deletion strains, locus YMR078C, strain ctf18, active compounds read low 0.993 | S. cerevisiae deletion strains, locus YMR125W, strain sto1, active compounds read low 0.919 | S. cerevisiae deletion strains, locus YMR129W, active compounds read low 0.993 | S. cerevisiae deletion strains, locus YMR205C, strain PFK2, active compounds read low 0.998 | S. cerevisiae deletion strains, locus YMR223W, strain ubp8, active compounds read low 0.99 | S. cerevisiae deletion strains, locus YMR231W, strain pep5, active compounds read low 0.978 | S. cerevisiae deletion strains, locus YMR263W, strain SAP30, active compounds read low 1.01 | S. cerevisiae deletion strains, locus YMR307W, strain GAS1, active compounds read low 1 | S. cerevisiae deletion strains, locus YNL067W, strain RPL9B, active compounds read low 0.991 | S. cerevisiae deletion strains, locus YNL071W, strain lat1, active compounds read low 1 | S. cerevisiae deletion strains, locus YNL128W, strain TEP1, active compounds read low 1.01 | S. cerevisiae deletion strains, locus YNL153C, strain GIM3, active compounds read low 1.01 | S. cerevisiae deletion strains, locus YNL183C, strain NPR1, active compounds read low 0.969 | S. cerevisiae deletion strains, locus YNL209W, strain ssb2, active compounds read low 0.981 | S. cerevisiae deletion strains, locus YNL233W, strain BNI4, active compounds read low 1.02 | S. cerevisiae deletion strains, locus YNL248C, strain rpa49, active compounds read low 0.925 | S. cerevisiae deletion strains, locus YNL250W, strain rad50, active compounds read low 0.993 | S. cerevisiae deletion strains, locus YNL271C, strain bni1, active compounds read low 0.987 | S. cerevisiae deletion strains, locus YNL298W, strain CLA4, active compounds read low 0.991 | S. cerevisiae deletion strains, locus YNL307C, strain MCK1, active compounds read low 0.981 | S. cerevisiae deletion strains, locus YNL322C, strain KRE1 (second series), active compounds read low 0.965 | S. cerevisiae deletion strains, locus YNL322C, strain KRE1, active compounds read low 1.01 | S. cerevisiae deletion strains, locus YNR049C, strain mso1, active compounds read low 0.982 | S. cerevisiae deletion strains, locus YNR052C, strain pop2, active compounds read low 0.998 | S. cerevisiae deletion strains, locus YOL006C, strain TOP1, active compounds read low 1.04 | S. cerevisiae deletion strains, locus YOL012C, strain htz1 0.805 | S. cerevisiae deletion strains, locus YOL147C, strain pex11, active compounds read low 0.984 | S. cerevisiae deletion strains, locus YOR001W, strain rrp6, active compounds read low 1.01 | S. cerevisiae deletion strains, locus YOR061W, strain CKA2, active compounds read low 1.01 | S. cerevisiae deletion strains, locus YOR069W, strain VPS5, active compounds read low 0.995 | S. cerevisiae deletion strains, locus YOR070C, strain gyp1, active compounds read low 0.986 | S. cerevisiae deletion strains, locus YOR080W, strain dia2, active compounds read low 0.973 | S. cerevisiae deletion strains, locus YOR083W, strain WHI5, active compounds read low 0.932 | S. cerevisiae deletion strains, locus YOR106W, strain vam3, active compounds read low 0.967 | S. cerevisiae deletion strains, locus YOR136W, strain idh2, active compounds read low 0.986 | S. cerevisiae deletion strains, locus YOR144C, strain elg1, active compounds read low 0.998 | S. cerevisiae deletion strains, locus YOR184W, strain ser1, active compounds read low 1 | S. cerevisiae deletion strains, locus YOR231W, strain MKK1, active compounds read low 1.01 | S. cerevisiae deletion strains, locus YOR265W, strain rbl2, active compounds read low 0.989 | S. cerevisiae deletion strains, locus YOR270C, strain vph1, active compounds read low 0.945 | S. cerevisiae deletion strains, locus YOR290C, strain snf2, active compounds read low 0.974 | S. cerevisiae deletion strains, locus YOR316C, strain cot1, active compounds read low 0.999 | S. cerevisiae deletion strains, locus YPL051W, strain arl3, active compounds read low 0.994 | S. cerevisiae deletion strains, locus YPL055C, strain LGE1, active compounds read low 1.03 | S. cerevisiae deletion strains, locus YPL078C, strain atp4, active compounds read low 0.969 | S. cerevisiae deletion strains, locus YPL106C, strain sse1, active compounds read low 0.977 | S. cerevisiae deletion strains, locus YPL240C, strain hsp82, active compounds read low 0.996 | S. cerevisiae deletion strains, locus YPL241C, strain CIN2, active compounds read low 1 | S. cerevisiae deletion strains, locus YPL256C, strain CLN2, active compounds read low 0.992 | S. cerevisiae deletion strains, locus YPR119W, strain clb2, active compounds read low 0.993 | S. cerevisiae deletion strains, locus YPR141C, strain kar3, active compounds read low 0.991 | S. cerevisiae deletion strains, locus YPR163C, strain tif3, active compounds read low 0.984 | S. cerevisiae deletion strains, locus YPR167C, strain met16, active compounds read low 0.989 | S. cerevisiae deletion strains, strain wtn01, active compounds read low 0.983 | S. cerevisiae strains, strain wild type, active compounds read low 1
